According to paper PMC12864922, “TDP-43 directly inhibits mRNA accumulation in neurites through modulation of mRNA stability”:
In all, about 9,900 sequences were measured (“r (bound/input frequency ratio)”: median about 0.7, highest 2% from about 6.5 on). The full list was thinned out, with the highest values kept by preference.

B1: ENSMUSG00000031028.651|Tub (ssRNA)
RNA: GGGAGUUCUACAGUCCGACGAUCGCUUCGAUAUCCGCAUGCUAGCUGAAAUGUAGAGUGUUCUAUAGAGCAUCUCAGUAGCAUAGAAGGAGAAGCCCAGCUCCAACCUCCUGGACCCCAUACUGGUGACCAGCUUGGUGAGGACAGGCAAAAUUUCUCUAGCUGAGAGCACACUUAGCCAGUUUUCACGCCUAGAACAUAUAUGUCGAUUUGCACAUGAUUGUCUUUUCCUAUUUUGGAGUGGUCAGACAUUUUAUUUUUGUUCAAAAUUAUCUGGAGUUUUAGACAAACUUGCAAAACUGUGCUCUUGCGGUCGCACUAGUGUGGAAUUCUCGGGUGUCAAGG
B2: ENSMUSG00000090935.711|Synj2bp (ssRNA)
RNA: GGGAGUUCUACAGUCCGACGAUCGCUUCGAUAUCCGCAUGCUAAAGAACUGGGCUAAGUCCAGAGCUCUGCUCUCUGAGCAUCUGCCCCAGAUACAGAGGCAGAGUAUGAAGUGGAACAUUGUUUUAUUCCUAGGUGCUCAGGACAGACUGAUCAACCUCCAGUAACAUAUGUGGUUAGUAAGUGCUUCAGCUUGUGUAGCCAUUAAUAACCAAGUCAUAGGAUUGUGAAUCUAAAAUACUCCUGGGUAAAAUUUGUAUUAGAAUGGAAAAAAAAAUGAGGGUCAGAAAGGUGAGCUAACUUCCUCUUGCGGUCGCACUAGUGUGGAAUUCUCGGGUGUCAAGG
B3: ENSMUSG00000029636.217|Wasf3|154:158;247:254 (ssRNA)
RNA: GGGAGUUCUACAGUCCGACGAUCGCUUCGAUAUCCGCAUGCUAAUAAGUCUGUGAUAUCCGCAGGCUUGGGUUACAGGGAGGACCUUGCAGAGGGACCAGGACACUGCCUUCCCUUAGGUGCAUUAUUUACGUGGCCUGCAGCUCUUAAUAUCUCUCACUGUUUAUGAAAAGAAAGAUUCAGAUCCGGGGUGACAUACACACAGUUGACAGGGAAUGCCUGUGGGAUAAUUAAAAAUGGUUUUUGCUCAUGAGUUUGGGAUGUCACCCAGCCGCCCACAUCGCCUGCUAACACACACGACGCCCUCUUGCGGUCGCACUAGUGUGGAAUUCUCGGGUGUCAAGG
B4: ENSMUSG00000031028.206|Tub (ssRNA)
RNA: GGGAGUUCUACAGUCCGACGAUCGCUUCGAUAUCCGCAUGCUACCAGAGAUGAAACCCCUCCGAGUUAAUGUAUAAGGUUGGAAACCUUUCAGUAGGGAAUCAGGCAGUUCCCUGUUGAAAGUUGUCUGAGUUUUUGCACACCAUUCUGAUCUGAUGUGGCCUGUGCCUGGCUCCUCUAUGAGGACUUCGAGCUGUGCACAGACCUUAGCAGGACCACUGCACACUUUGUGUCUGUGUGACAGGCAGCCCAAGGGUUCUGGGGCUGGGCUUGGACACGCCCUCCAUUGGGAUGGCACCACUCACUCUUGCGGUCGCACUAGUGUGGAAUUCUCGGGUGUCAAGG
B5: ENSMUSG00000058297.231|Spock2 (ssRNA)
RNA: GGGAGUUCUACAGUCCGACGAUCGCUUCGAUAUCCGCAUGCUAAACCAUGCCCCAGACUCUAUUUAAAGCCCUAUAGCAUAUAUGAAUAGAGAACGGUGUAUCUAUCAGAGGGGACCACACUGAGCAGCUAGGCCCUGAUGCCAUGCCUCAGCACGCCCUCAGACCUCCAGGCCGGGUGGAAGGGGCUUUUACCCAGAUGUCCUGUGGGGUUUUGUGUGUCUAUUGCUCCCCACUUCCCCCUCUCAAAGGAAAUUUCCUUGAUAUAUUUGAUGAAGAAUUCCUUACCUGGGCCUCUGAUACCCCUCUUGCGGUCGCACUAGUGUGGAAUUCUCGGGUGUCAAGG
B6: ENSMUSG00000061578.43|Ksr2|85:91;96:100 (ssRNA)
RNA: GGGAGUUCUACAGUCCGACGAUCGCUUCGAUAUCCGCAUGCUAAGCCACAGACUGAGCACACCACCUCGGACUGUGGAGACCAAGACACAUGCCCAGUGGGCAGACUCAGACUCACACGCUGGACCACACACACCGCAACACACUACACAUGGACAGGGCCAACUGCUAUCCUUCUGCCUGGACGAGCCAGCUGUGGAGUGUCCCAGCUGUGCUAUCCUGGAACACAGAACCAGGAUGGAACCAGAAACAAUACACCUGCUCCGUUGUCAAGGCUUCUAGGCCAAGGUCAGGGUAGGGAGGUGCUCUUGCGGUCGCACUAGUGUGGAAUUCUCGGGUGUCAAGG
B7: ENSMUSG00000029636.220|Wasf3 (ssRNA)
RNA: GGGAGUUCUACAGUCCGACGAUCGCUUCGAUAUCCGCAUGCUACAGGCUUGGGUUACAGGGAGGACCUUGCAGAGGGACCAGGACACUGCCUUCCCUUAGGUGCAUUAUUUACGUGGCCUGCAGCUCUUAAUAUCUCUCACUGUUUAUGAAAAGAAAGAUUCAGAUCCGGGGUGACAUUGUGUCAGUUGACAGGGAAUGCCUGUGGGAUAAUUAAAAAUGGUUUUUGCUCAUGAGUUUGGGAUGUCACCCAGCCGCCCACAUCGCCUGCUAUGUGUGUGGACGCCUGUCCGCUUGGCCAGCUACUCUUGCGGUCGCACUAGUGUGGAAUUCUCGGGUGUCAAGG
B8: ENSMUSG00000029636.163|Wasf3 (ssRNA)
RNA: GGGAGUUCUACAGUCCGACGAUCGCUUCGAUAUCCGCAUGCUACAUGGAAGCUUGGCUUUAGCUGAGAGAUGCCACCAGCUGUUCACAACCCAUGGUGCUGUGGCUAGAUUCCUGCUCAGUCUCUCAAACAGGGCCACACCCCUCCUGAAGCACAGCUCUCUUCUCUCCUGUUGUCGGCACAUUUUCAAUUUUAAAAAGUACCUCACAAGAUAAACUUGAUUCAGCCAGUUGCCCGGGCAGAGACCUGACUUCCCCUCUCCUGCCCUGAUCCUUUUUACCAAAUGGCGAUUCCAUAGUCCUGGCUCUUGCGGUCGCACUAGUGUGGAAUUCUCGGGUGUCAAGG

biological target: TDP-43 (Homo sapiens, UniProt Q13148 1-414); assay: RNA Bind-n-Seq with designed 260-mer pool; 25 mM Tris-HCl, 150 mM KCl, 3 mM MgCl2, BSA (printed 500 mg/mL), 20 units/mL SUPERase IN; pH not stated; 500 nM RNA pool, 1 h, 4 C; TDP-43 5, 50, 500 nM; high values mean tight binding; conditions: protein: recombinant; tags: SBP (GST cleaved off with PreScission; pGEX-GST-SBP)
Summary of the method: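 In 25 mM Tris-HCl, 150 mM KCl, 3 mM MgCl2, BSA and SUPERase IN, 500 nM of an in vitro-transcribed 260-nt 3′ UTR oligo pool was incubated for 1 h at 4 °C with SBP-tagged TDP-43 (5, 50 or 500 nM) captured on streptavidin beads. RNA remaining after washes was biotin-eluted, reverse transcribed, PCR-amplified and sequenced. Binding, R, is the bound-sample abundance of each oligo, normalized to mapped reads, divided by its abundance in input. Each duplicate used a separate, independent protein batch.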

TDP-43, sequence (Q13148 whole entry): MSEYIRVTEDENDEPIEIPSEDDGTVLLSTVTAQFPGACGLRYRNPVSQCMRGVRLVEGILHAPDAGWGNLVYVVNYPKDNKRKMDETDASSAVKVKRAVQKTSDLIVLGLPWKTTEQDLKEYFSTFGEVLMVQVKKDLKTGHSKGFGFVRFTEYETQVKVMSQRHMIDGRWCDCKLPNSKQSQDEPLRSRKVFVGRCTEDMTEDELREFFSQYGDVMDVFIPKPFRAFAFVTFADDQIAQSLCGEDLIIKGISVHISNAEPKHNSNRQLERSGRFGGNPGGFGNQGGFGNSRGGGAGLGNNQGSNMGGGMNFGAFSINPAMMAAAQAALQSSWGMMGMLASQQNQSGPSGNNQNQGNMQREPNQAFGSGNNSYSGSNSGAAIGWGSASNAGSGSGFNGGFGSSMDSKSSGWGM

Binder	binding signal
B1	0.18 R (bound/input frequency ratio)
B2	1.47 R (bound/input frequency ratio)
B3	1.49 R (bound/input frequency ratio)
B4	1.26 R (bound/input frequency ratio)
B5	0.453 R (bound/input frequency ratio)
B6	0.525 R (bound/input frequency ratio)
B7	3.17 R (bound/input frequency ratio)
B8	0.217 R (bound/input frequency ratio)
